Source: PubChem (Broad Institute)
An excerpt weighted towards active compounds, which were near 3.8% of everything screened.
Wnt act = Wnt/beta-catenin pathway activators, primary screen, cell-based, plate reader, single point; Wnt/beta-catenin reporter cell assay, activator; activation, % at 9.35 µM; AID 743398, 2014; hit rate 1.2% among 300,000; in the data active means activation above about 30%, passing the limit was not always enough; inconclusive means no clear call, values can overlap the other calls;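 further: 0% = neutral control wells and 100% = positive control wells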
HSF-1 act = HSF-1 activators, primary screen, NIH3T3-HGL cells, MG132 stress, luminescence, single point; NIH3T3-HGL HSF-1 luciferase reporter, 8 h; 100% = twice DMSO control signal; activation, % at 9 µM; hit rate 1.7% among 300,000; AID 504408, 2011;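 active means mean replicate activation of at least 50% with a set share of replicates each reaching 50%; inconclusive means only one of those two conditions met; inactive means mean below 50% and too few replicates reaching it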;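 further: 0% = median of the neutral control wells and 100% = twice that signal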
esBAF inh = Bmi1 luciferase reporter increase in mESCs, primary screen, esBAF inhibitor project, mouse ES cells, Bmi1 luciferase knock-in, single point. 24 h; 100% = twice the neutral-well signal. reporter increase, % at 12.5 µM. hit rate 2% among 350,000. AID 602393, 2012; in the data active means activation above about 40%; inconclusive means no clear call, values can overlap the other calls;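 further: 0% = median of the plate's neutral control wells and 100% = double that signal; a rise in the Bmi1 reporter signal indicates esBAF inhibition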
MITF act = activators of MITF-driven TRPM1 promoter reporter, primary screen, cell-based, SK-MEL-5, luciferase, single point | SK-MEL-5 TRPM1-promoter luciferase, 24 h; % of positive control, neutral wells = 0 | activation, % at 12.5 µM | hit rate 0.75% among 300,000 | AID 588334, 2011;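 active means mean activation of at least 80% with every replicate also reaching 80%; inconclusive means mean reaches 80% but some replicate falls short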;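 further: 0% = neutral control wells and 100% = parthenolide positive control wells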
HSF1 inhib = HSF1 inhibitors in luciferase reporter cells, primary screen, cell-based, NIH3T3, luminescence | hit rate 0.77% among 300,000 | AID 2098, 2009 | NIH3T3-HGL HSE-luciferase, MG132-induced, luminescence 8 h; active compounds read low | activity change, negative = inhibition, % at 7.5 µM (by protocol);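 active means more than half of replicate wells show activity change below -50%, luminescence cut by over half; inconclusive means some wells, but at most half, below -50%; inactive means no replicate well below -50%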;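 further: luciferase reports HSF-1 transcriptional activity via heat shock element; 0% = median of DMSO wells and -100% = zero luminescence signal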
An asterisk follows results filed as active; ? = inconclusive; · = no result given.

SMILES	Wnt act	HSF-1 act	esBAF inh	MITF act	HSF1 inhib
Cc1cccc(OCCn2c(=O)n(C)c3ccccc32)c1	?	47	78*	67	29
O=C(Oc1ccc2ccc(O)cc2c1)C1CCCCC1	-1	6	·	-15	1
O=C(Nc1nc2ccccc2s1)c1cnccn1	·	22	-20	-7	7
COc1ccccc1CNC(=O)C[C@@H]1C[C@@H]2c3cc(NS(C)(=O)=O)ccc3O[C@@H]2[C@H](CO)O1	·	·	2	·	·
Fc1ccc(Sc2ccccc2CNC2=NCCN2)cc1	-1	55*	·	-5	9
CC(C)c1ccc(OCC(=O)NC(=S)Nc2ccc3c4c(cccc24)CC3)cc1	0	68*	-4	·	20
O=C(C[C@@H]1CC[C@H]2[C@@H](COC[C@@H](O)CN2C(=O)c2ccc(F)cc2)O1)N1CCOCC1	·	·	-3	·	·
COc1cccc(-c2ccc3c(c2)[C@H]2[C@H](CCN2C(=O)c2cccc(F)c2)[C@@H](CO)N3)c1	·	·	-1	·	·
COC(=O)c1c(-c2ccc(OC)cc2)sc2cc(OC)c(OC)cc12	2	·	2	13	·
CCOC(=O)/C(=C/c1ccc(OC(=O)c2ccccc2)cc1)C(C)=O	·	77*	1	-8	73
c1ccc2oc(-c3ccc4nc[nH]c4c3)nc2c1	·	33	47*	98*	30
COc1ccc(NC(=O)N(C)C[C@H]2Oc3ncc(-c4cccnc4)cc3C(=O)N([C@@H](C)CO)C[C@@H]2C)cc1	·	·	0	·	·
O=C(Nc1ccc(Cl)cc1C(F)(F)F)c1ccc(Cl)cc1	?	16	49*	62	-1
Cc1ccc(C)c(Oc2cc(NC(=O)CCCn3nc(C)c([N+](=O)[O-])c3C)cc([N+](=O)[O-])c2)c1	-5	72*	·	-10	34
COCC(=O)N(C)C[C@H]1Oc2ncc(-c3ccc(C#N)cc3)cc2C(=O)N([C@H](C)CO)C[C@H]1C	·	·	1	·	·
NCCc1nnc(SCc2ccc(F)cc2)o1	-1	64*	-3	·	40
COc1ccc(OC)c(CNC(=O)CCN2C(=O)COc3ccccc32)c1	·	-4	-1	-6	1
CO[C@H]1CN(C)C(=O)c2ccc(NC(=O)Nc3cccc(Cl)c3)cc2OC[C@@H](C)N(C(=O)Nc2c(C)noc2C)C[C@@H]1C	·	·	5	·	·
C[C@@H]1CN([C@H](C)CO)C(=O)c2cc(-c3ccncc3)cnc2O[C@H]1CN(C)C(=O)c1cccc(F)c1	·	·	2	·	·
CCC(=O)n1nc(-c2cccnc2)nc1NCc1cccs1	1	-93	3	7	-91*
Cc1noc(C)c1S(=O)(=O)Nc1ccc2c(c1)C(=O)N([C@@H](C)CO)C[C@H](C)[C@H](CN(C)S(=O)(=O)c1cccs1)O2	·	·	6	·	·
C=CCNC(=S)Nc1ccc2nc(C)c(C)nc2c1	·	-4	?	·	-2
O=C(Nc1ccccn1)c1c(O)c2cccc3c2n(c1=O)CCC3	·	4	64*	7	16
C[C@H](CO)N1C[C@H](C)[C@@H](CN(C)Cc2ccc(Oc3ccccc3)cc2)Oc2ccc(NC(=O)CCN3CCOCC3)cc2CC1=O	·	·	2	·	·
C[C@H](CO)N1C[C@H](C)[C@H](CN(C)C)Oc2ccc(NC(=O)NC3CCCCC3)cc2C1=O	·	·	-4	·	·
SMILES	Wnt act	HSF-1 act	esBAF inh	MITF act	HSF1 inhib
O=C(CSC1=NCCN1)Nc1cccc(C(F)(F)F)c1	7	67*	·	-6	28
C[C@@H]1CN([C@@H](C)CO)C(=O)Cc2cc(NS(=O)(=O)c3cn(C)cn3)ccc2O[C@@H]1CN(C)S(=O)(=O)c1ccccc1	·	·	2	·	·
COc1nc(-c2ccc(C)cc2)ccc1-c1noc(-c2ccco2)n1	·	9	9	37	8
COCC(=O)N(C)C[C@H]1Oc2ncc(-c3ccc(C)cc3)cc2C(=O)N([C@H](C)CO)C[C@H]1C	·	·	1	·	·
CC1CCCN(C(=S)Nc2ccc(Nc3ccccc3)cc2)C1 (configuration not stated)	5	93*	·	39	61
COc1ccccc1OCc1nc2ccccc2[nH]1	64*	58*	12	?	30
CO[C@H]1CN(C)C(=O)c2cc(NS(C)(=O)=O)ccc2OC[C@@H](C)N(CC2CCOCC2)C[C@H]1C	·	·	-1	·	·
CCCNC(=O)[C@H]1[C@H](CO)[C@H]2Cn3c(ccc(C4=CCCC4)c3=O)[C@H]2N1C(=O)C1CC1	·	·	1	·	·
CC(=O)c1cccc(NC(=O)CCC(=O)c2ccc(F)cc2)c1	4	29	2	-8	7
COc1ccc(S(=O)(=O)NCC2CCCN(C(=O)C3CCCC3)C2)cc1 (configuration not stated)	-1	-70	·	3	-62*
CCc1ccc(OCC(=O)N2c3ccccc3CCc3ccccc32)cc1	-8	-13	·	2	-2
CCOc1cc(/C=N/NC(=O)C(N)=O)cc(Br)c1O	-5	8	·	0	4
Nc1ccc2nc(-c3ccccc3)cnc2c1	72*	7	·	·	13
Cc1ccccc1C(=O)Oc1ccc(-c2csnn2)cc1	2	23	51*	66	12
C[C@@H]1CN([C@H](C)CO)C(=O)c2cc(NC(=O)Cn3cnnn3)ccc2O[C@@H]1CN(C)C(=O)Nc1ccccc1	·	·	2	·	·
COc1ccc2cc(-c3csc(-c4cccnc4)n3)ccc2c1	·	-8	59*	?	-2
CCCC(=O)c1ccc(N2CCC(C)CC2)c(F)c1	52*	-2	·	69	13
N#Cc1cccc(NC(=O)c2cc(C3CCCCN3S(=O)(=O)c3cccc4cccnc34)on2)c1 (configuration not stated)	-3	·	52*	·	·
S=c1nc(NCCc2ccccc2Cl)c2ccccc2[nH]1	26	33	41*	72	5
COc1cccc(S(=O)(=O)N2C[C@H](O)COC[C@@H]3O[C@H](CC(=O)N4CCN(C)CC4)CC[C@H]32)c1	·	·	3	·	·
Cc1noc(C)c1S(=O)(=O)Nc1ccc2c(c1)C(=O)N([C@H](C)CO)C[C@H](C)[C@H](CN(C)C(=O)Nc1ccccc1)O2	·	·	3	·	·
COc1cc(/C=C2\NC(=S)NC2=O)ccc1OCc1cccc(C(=O)O)c1	27	-17	6	22	-12
C[C@@H]1CN([C@H](C)CO)C(=O)c2cc(NS(=O)(=O)c3ccc(F)cc3)ccc2O[C@H]1CN(C)S(=O)(=O)c1cn(C)cn1	·	·	-2	·	·
CCC(=O)NC(c1ccccc1)c1nc2ccccc2[nH]1 (configuration not stated)	·	6	49*	44	24
N=c1c2c(ncn1CCCO)Oc1c(ccc3ccccc13)C2c1ccccc1 (configuration not stated)	42*	-73	·	-32	-66*
Fc1ccc(N2CCN(c3cnc4ccccc4n3)CC2)cc1	42*	34	11	61	34
Fc1ccc(OCc2nc(-c3cccs3)no2)cc1	12	65*	?	72	31
S=C(NCCc1ccccc1)Nc1cnc2ccccc2c1	15	36	44*	66	16
CCOC(=O)n1c(SCC(N)=O)nc2ccccc21	-3	-73	·	-6	-65*
Cc1ccc(C)c(C(=O)CSc2nnnn2C(C)C)c1	·	13	51*	45	11
